An excerpt weighted towards active compounds, which were near 19% of everything screened.
BCR signal inh – chronic active BCR signaling inhibition | ABC-DLBCL IkBa-CBG/CBR reporter, luminescence ratio, 4 h | Potency, µM (highest dose often 46.1 µM), most hits filed as inhibitors | 340,000 compounds, 0.05% hits; active means well fitted inhibition curve with a large enough effect in the signal ratio, with a control signal flat, not every such curve was filed as active; inconclusive means small, poorly fitted or top-dose-only effect, or effect the other way, or a change in a side signal; the % refers to the signal ratio
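TMD8 human ABC-DLBCL cells with doxycycline-inducible IκBα–green luciferase fusion and unfused red luciferase, in 0.5% FBS medium; compounds up to 46 uM, 4 h at 37C. Green/red luminescence ratio, filter-overlap corrected, fitted to concentration-response curves.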
DT40 TDP1 CPT – growth inhibition of DT40 Tdp1-/-;hTDP1 cells with camptothecin (screen for TDP1 inhibitors); chicken DT40 Tdp1-/-;hTDP1 cells + 20 nM CPT, ATP luminescence, 48 h; Potency, µM (titrated, usually from 46.2 µM), actives largely listed as inhibitors; 420,000 compounds, 12% hits; AID 686979; further: nearly all actives have a fitted effect of over 55% in size
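Chicken DT40 Tdp1-/- cells complemented with human TDP1, 400 cells/well, exposed to compounds plus 20 nM camptothecin for at least 48 h at 37 C; viability read as ATP content by CellTiter-Glo luminescence.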
MCF10A rereplic – inducers of DNA re-replication in MCF 10A breast cells; MCF 10A DNA re-replication, Hoechst nuclear intensity, 48 h; Potency, µM (series often up to 46.1 µM), most hits filed as activators; 350,000 compounds, 2.9% hits; AID 624296; further: nearly all actives have a fitted effect of over 50% in size
TDP1 cell noCPT – qHTS for Inhibitors of human tyrosyl-DNA phosphodiesterase 1 (TDP1): qHTS in cells in absence of CPT | 420,000 compounds, 15% hits | DT40 Tdp1-/- hTDP1 cells, no CPT, ATP luminescence, 48 h | Potency, µM (titrated, usually from 46.2 µM), actives largely listed as inhibitors | AID 686978, 2013; further: nearly all actives have a fitted effect of over 55% in size
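Compound effects on proliferation are scored in DT40 Tdp1-/-;hTDP1 cells in the absence of CPT. ATP levels (CellTiter-Glo luminescence) are recorded after a ≥48 hr, 37 °C incubation.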
SW480 rereplic – induces DNA re-replication in SW480 colon adenocarcinoma cells; 340,000 compounds, 1.8% hits; Potency, µM (titrated, usually from 46.1 µM), actives largely listed as activators; SW480 DNA re-replication, Hoechst DNA content imaging, 48 h; further: nearly all actives have a fitted effect of over 55% in size
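First, 250 cells per well were seeded. Next, compound or vehicle (23 nL) was pinned in, plates sat 48 hr at 37 C. Finally Hoechst was added for 40 min before fluorescence scanning.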
IL-1B inflam inh – blocks inflammasome-driven IL-1 beta release; THP-1 LPS/ATP IL-1B secretion, AlphaLISA, 16 h; hits give low values; activity change, % at 57.5 µM; 360,000 compounds, 4.7% hits; AID 743279; in the data active means activity change below about -50%; inconclusive means mostly about -30% to -49%
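THP-1 cells pretreated 1 hr with compounds (up to 57.5 uM final), then stimulated with LPS (250 ng/mL final) plus ATP (1.25 mM final); secreted IL-1B measured by AlphaLISA after 16 hr, decreased signal indicating inhibition.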
Numbers stand for hits; i = inactive; ? = inconclusive; nt = no result shown; [ ] = dose if it differs, or a comment. Unless noted, the call rests on the fitted dose curve; in most records, active means well fitted curve in the direction sought with a large enough effect; inconclusive means small, poorly fitted or top-dose-only effect, or another doubt; inactive means no such curve, though single readings can be large; an effect the other way counts as inactive or inconclusive.

SMILES	BCR signal inh	DT40 TDP1 CPT	MCF10A rereplic	TDP1 cell noCPT	SW480 rereplic	IL-1B inflam inh
Cc1cc(Cl)ccc1NC(=O)CSc1n[nH]c(N)n1	?	?	i	i	i	i
O=C(C[C@H]1C/C=C\CCC(=O)O[C@@H](c2ccccc2)CNC1=O)NCCO	i	i	i	i	i	i
CCOc1ccc(C(=O)CC(C(=O)O)N2CCCCC2)cc1 (centres undefined)	?	13µM	?	?	?	-57
CCCN(C1CCS(=O)(=O)C1)S(=O)(=O)c1ccc(F)cc1 (centres undefined)	i	i	i	i	i	i
Cc1cccc(-c2nnn3c2nc(NCc2ccccc2)c2ccccc23)c1	nt	?	nt	21µM	nt	nt
CC(=O)NCC(=O)N1CCCC(C(=O)c2ccc(-c3ccccc3)c(F)c2)C1 (centres undefined)	i	i	i	i	i	i
Nc1ccc(O)cc1C(=O)OCC(=O)c1ccc(C2CCCCC2)cc1	?	?	23µM	21µM	9.2µM	-94
Cc1ccc(CN(C(=O)COc2cccc([N+](=O)[O-])c2)c2ccccn2)cc1	nt	?	nt	20.6µM	nt	nt
O=C(Nc1cccc(-c2nc3ccccc3o2)c1)C(F)(F)F	nt	3.7µM	nt	2.9µM	nt	nt
CC(C(=O)NCCS(=O)(=O)c1ccc(Cl)cc1)S(=O)(=O)c1ccc(Cl)cc1 (centres undefined)	i	i	i	i	i	i
CN(CC(=O)Nc1ccc(Cl)cc1)CC(=O)Nc1sc2c(c1C(N)=O)CCC2	nt	21µM	nt	15µM	nt	?
CC(C)(C)OC(=O)N1C(=O)[C@](OC(=O)c2ccccc2)(c2ccc(F)cc2)c2ccccc21	nt	?	nt	?	nt	i
Cc1c(N/N=C(\C#N)C(=O)c2ccccc2)c(=O)n(-c2ccccc2)n1C	?	2.91µM	i	3.26µM	?	i
O=C(O)c1cc(O)c2c(c1)[C@@H]([C@H]1c3cc(C(=O)O)cc(O)c3C(=O)c3c(O[C@@H]4O[C@H](CO)[C@@H](O)[C@H](O)[C@H]4O)cccc31)c1cccc(O[C@@H]3O[C@H](CO)[C@@H](O)[C@H](O)[C@H]3O)c1C2=O	?	6.5µM	i	?	i	i
C(=Nc1ccc(/C=C/c2ccnc3ccccc23)cc1)c1cccs1	nt	?	nt	13µM	nt	nt
Cc1cccc(N=C2NC(=O)/C(=C\c3cccs3)S2)c1	?	13µM	?	9.2µM	?	i
CCCN(CCC)CCNC(=O)c1cc(Sc2ccc(Cl)cc2)nc2ccccc12	?	16µM	nt	18µM	nt	nt
CC(C)N1CCc2c(sc(NC(=O)CCc3ccccc3)c2C(N)=O)C1	i	i	?	i	i	?
CCCN(C(=O)c1sc2nc3n(c(=O)c2c1C)CCCC3)c1ccccc1C	nt	18.4µM	nt	?	nt	nt
C[C@@H](C(=O)NCCc1c[nH]c2ccccc12)[C@@H]1C[C@@]1(C)[C@@H](NC(=O)OCc1ccccc1)c1ccccc1	?	13µM	?	18µM	?	?
S=C(NCCOCCOCCNC(=S)Nc1ccccc1)Nc1ccccc1	i	i	i	i	i	i
Cc1ccc(CC(=O)Nc2ccncc2)cc1	i	5.8µM	i	4.6µM	i	i
COc1ccc(CNC(=O)C2CCN(S(=O)(=O)c3ccc4c(c3)C(C)(C)C(=O)N4C)CC2)cc1	i	i	i	?	i	i
O=C1NC[C@H](Cc2ccccc2)N(CC2CCCCC2)C1=O	?	i	i	i	i	i
CC1CCN(C(=O)CN2C(=O)NC(c3ccccc3)(c3ccccc3)C2=O)CC1	i	i	i	i	i	i
SMILES	BCR signal inh	DT40 TDP1 CPT	MCF10A rereplic	TDP1 cell noCPT	SW480 rereplic	IL-1B inflam inh
Cc1cc(C)cc(Oc2ccccc2C=O)c1	?	5.8µM	i	4.6µM	?	i
Cc1cccc(NC(=O)CSCC(=O)N(C)Cc2c(F)cccc2Cl)c1	i	?	?	13µM	i	i
CCOC(=O)C1(C)CCCN(C(=O)c2ccc(OC(F)F)cc2)C1 (centres undefined)	nt	i	nt	i	nt	i
COc1ccc(CN(CCN)C2CC(C)N(C)CC2C)cc1 (centres undefined)	i	i	?	i	i[9.22 µM]	i
COc1ccccc1C1(O)C(=O)Nc2ccc(C)cc21 (centres undefined)	i	i	i	i	i	i
CN(C)S(=O)(=O)c1ccc(Cl)c(C(=O)NC2=NCCS2)c1	i	i	i	i	i	i
COc1ccc(NC(=S)NCCCCCC(=O)C[N+](=O)[O-])cc1	?	i	i	i	i	i
CCN=C1NN=C(c2cc(C)n(Cc3ccco3)c2C)CS1	i	16.4µM	i	18.4µM	nt	i
CCOc1ccc(-c2ccc(NS(=O)(=O)c3ccc(C)cc3)cc2)nn1	nt	16µM	nt	?	nt	nt
COc1ccccc1C(O)c1nccn1Cc1ccccc1 (centres undefined)	nt	i	nt	i	nt	nt
COc1ccc2c(COC(=O)c3n[nH]c4ccccc34)cc(=O)oc2c1	?	?	?	21µM	i	i
CC(C)N(C(=O)CN1C(=O)C(=O)c2ccccc21)c1ccccc1	i	i	i	i	?	i
CCCCn1c(Oc2ccc(C(=O)OC)cc2)nc2c1c(=O)n(C)c(=O)n2C	i	16µM	i	11µM	i	-73
COc1ccc(Cl)cc1-c1cc(C(=O)NCc2cc(C(F)(F)F)cc(C(F)(F)F)c2)[nH]n1	nt	?	nt	15µM	nt	i
O=C(CC1C(=O)NCCN1Cc1ccccc1)NCCCOc1cccnc1 (centres undefined)	i	i	?	i	i	i
O=C(Nc1ccc2nc(-c3ccco3)[nH]c2c1)c1cccs1	?	21µM	i	?	i	i
Cc1ccc(C(=O)c2c3ccc(C(F)(F)F)cc3[n+]([O-])n2CCCN)cc1	i	23µM	i	23µM	i	-53
CC(=O)c1ccc(-c2cnc3c(NC=O)cc(-c4ccc(C(=O)NC5CC5)cc4)cn23)cc1	nt	5.8µM	nt	5.2µM	nt	-64
O=C(Nc1nc2cc(Cl)ccc2s1)C1CCCN(S(=O)(=O)c2cccc3cccnc23)C1 (centres undefined)	?	21µM	?	16µM	i	i
O=C(NC(NC(=S)Nc1ccc(Cl)cc1Cl)C(Cl)(Cl)Cl)c1cccc([N+](=O)[O-])c1 (centres undefined)	?	7.31µM	11.6µM	5.8µM	20.6µM	-101.8
CCN(CC)CCN(C)Cc1nc(C(c2ccccc2)c2ccccc2)no1	i	i	?	i	?	-64.2
O=C1/C(=C\c2ccc3ccccc3c2)CCCc2ccccc21	?	?	5.8µM	?	?	i
Cc1ccc2[nH]c3c(N4CCN(Cc5ccccc5)CC4)ncnc3c2c1	?	13µM	?	9.2µM	?	?
COC(=O)c1ccc(NC(=O)C2CCN(C(=O)c3cc(OC)c(OC)c(OC)c3)CC2)cc1	?	?	i	?	i	i
O=C(Nc1ccccc1Cl)c1cc(C2CCCCN2C(=O)c2cccs2)on1 (centres undefined)	nt	29µM	nt	?	nt	i
Cc1ccc(C)c(CSc2nnc(-c3cccs3)n2Cc2ccco2)c1	i	?	20.6µM	?	?	i
